# Data reported in the supplement of paper PMC8728848.
# This is one part of a sample in which the strongest signals are shown more often than they occur.
# B1: FimD (Bordetella pertussis) (protein)
# chain: MPARVISFCGAALAVWAGLAVQPAMAVDPPVDCGRALGLHFWSSASLISDQTPDGTLIGKPVVGRSLLSKSCKVPDDIKEDLSDNHDGEPVDIVLELGSNYKIRPQSYGHPGIVVDLPFGSTEETGIAIYIDFGSSPMQKVGERQWLYPQKGEVLFDVLTINGDNAEVRYQAIKVGPLKRPRKLVLSQFPNLFTYKWVFMRGTSQERVLAQGTIDTDVATSTIDLKTCRYTSQTVSLPIIQRSALTGVGTTLGMTDFQMPFWCYGWPKVSVYMSATKTQTGVDGVALPATGQAAGMASGVGVQLINGKTQQPVKLGLQGKIALPEAQQTESATFSLPMKAQYYQTSTSTSAGKLSVTYAVTLNYD
# Experiments:
# Assay in all cases: glycan array binding signal (z-score within array); higher = stronger binding
# Settings in all cases: glycan notation: IUPAC condensed, linker removed
# [1] = target: Fuc(a1-2)Gal(b1-3)GlcNAc(b1-3)GalNAc
# In short: (§1)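 Glycan array data were curated from 3228 arrays in the Consortium for Functional Glycomics database and kept only where the protein sequence was available. Glycan names were converted to IUPAC-condensed notation, and columns mapping to the same glycan were averaged. The binding signal is a within-array Z-score, averaged across arrays of the same protein sequence at different concentrations or buffers and across linkers. Negative Z-scores can be read as non-binding.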
# [2] = target: Fuc(a1-2)Gal(b1-4)GlcNAc6S
# In short: as §1
# [3] = target: Fuc(a1-2)Gal(b1-4)[Fuc(a1-3)]GlcNAc(b1-2)[Fuc(a1-2)Gal(b1-4)[Fuc(a1-3)]GlcNAc(b1-4)]Man(a1-3)[Fuc(a1-2)Gal(b1-4)[Fuc(a1-3)]GlcNAc(b1-2)Man(a1-6)]Man(b1-4)GlcNAc(b1-4)GlcNAc
# In short: as §1
# [4] = target: Fuc(a1-2)Gal(b1-4)[Fuc(a1-3)]GlcNAc(b1-3)[Neu5Ac(a2-6)Gal(b1-4)GlcNAc(b1-6)]Gal(b1-4)Glc
# In short: as §1
# Fuc(a1-2)Gal6S(b1-4)Glc = target: Fuc(a1-2)Gal6S(b1-4)Glc
# In short: as §1
# [5] = target: Fuc(a1-2)[Gal(a1-3)]Gal(b1-3)GlcNAc
# In short: as §1
# [6] = target: Fuc(a1-2)[GalNAc(a1-3)]Gal(b1-3)GalNAc(b1-3)Gal(a1-4)Gal(b1-4)Glc
# In short: as §1
# [7] = target: Fuc(a1-2)[GalNAc(a1-3)]Gal(b1-4)GlcNAc(b1-2)Man(a1-3)[Fuc(a1-2)[GalNAc(a1-3)]Gal(b1-4)GlcNAc(b1-2)Man(a1-6)]Man(b1-4)GlcNAc(b1-4)[Fuc(a1-6)]GlcNAc
# In short: as §1
# [8] = target: Fuc(a1-2)[GalNAc(a1-3)]Gal(b1-4)GlcNAc(b1-3)Gal(b1-4)GlcNAc(b1-3)Gal(b1-4)GlcNAc
# In short: as §1
# [9] = target: Fuc(a1-2)[GalNAc(a1-3)]Gal(b1-4)[Fuc(a1-3)]GlcNAc(b1-3)GalNAc
# In short: as §1
# Fuc(a1-4)GlcNAc = target: Fuc(a1-4)GlcNAc
# In short: as §1
# [10] = target: Gal(a1-3)Gal(b1-4)GlcNAc(b1-2)Man(a1-3)[Gal(a1-3)Gal(b1-4)GlcNAc(b1-2)Man(a1-6)]Man(b1-4)GlcNAc(b1-4)GlcNAc
# In short: as §1
# Gal(b1-3)GalNAc(b1-3)Gal = target: Gal(b1-3)GalNAc(b1-3)Gal
# In short: as §1
# [11] = target: Gal(b1-3)GlcNAc(a1-6)Gal(b1-4)GlcNAc
# In short: as §1
# [12] = target: Gal(b1-3)GlcNAc(b1-2)Man(a1-3)[Gal(b1-3)GlcNAc(b1-2)Man(a1-6)]Man(b1-4)GlcNAc(b1-4)[Fuc(a1-6)]GlcNAc
# In short: as §1
# [13] = target: Gal(b1-3)GlcNAc(b1-2)[Gal(b1-3)GlcNAc(b1-6)]Man(a1-6)[Gal(b1-3)GlcNAc(b1-2)Man(a1-3)]Man(b1-4)GlcNAc(b1-4)GlcNAc
# In short: as §1
# [14] = target: Gal(b1-3)GlcNAc(b1-3)Gal(b1-4)Glc
# In short: as §1
# [15] = target: Gal(b1-3)GlcNAc(b1-3)Gal(b1-4)GlcNAc(b1-2)[Gal(b1-3)GlcNAc(b1-3)Gal(b1-4)GlcNAc(b1-6)]Man(a1-6)[Gal(b1-3)GlcNAc(b1-3)Gal(b1-4)GlcNAc(b1-2)Man(a1-3)]Man(b1-4)GlcNAc(b1-4)[Fuc(a1-6)]GlcNAc
# In short: as §1
# [16] = target: Gal(b1-3)GlcNAc(b1-3)Gal(b1-4)GlcNAc(b1-3)Gal(b1-4)GlcNAc(b1-2)[Gal(b1-3)GlcNAc(b1-3)Gal(b1-4)GlcNAc(b1-3)Gal(b1-4)GlcNAc(b1-6)]Man(a1-6)[Gal(b1-3)GlcNAc(b1-3)Gal(b1-4)GlcNAc(b1-3)Gal(b1-4)GlcNAc(b1-2)Man(a1-3)]Man(b1-4)GlcNAc(b1-4)[Fuc(a1-6)]GlcNAc
# In short: as §1
# [17] = target: Gal(b1-3)[Fuc(a1-4)]GlcNAc(b1-6)GalNAc
# In short: as §1
# [18] = target: Gal(b1-4)GalNAc(a1-3)[Fuc(a1-2)]Gal(b1-4)GlcNAc
# In short: as §1
# Gal(b1-4)Glc = target: Gal(b1-4)Glc
# In short: as §1
# [19] = target: Gal(b1-4)GlcNAc(b1-3)Gal(b1-3)GalNAc
# In short: as §1
# [20] = target: Gal(b1-4)GlcNAc(b1-3)Gal(b1-4)GlcNAc(b1-3)Gal(b1-4)GlcNAc(b1-3)Gal(b1-4)GlcNAc(b1-3)Gal(b1-4)GlcNAc(b1-2)Man(a1-3)[Gal(b1-4)GlcNAc(b1-3)Gal(b1-4)GlcNAc(b1-3)Gal(b1-4)GlcNAc(b1-3)Gal(b1-4)GlcNAc(b1-3)Gal(b1-4)GlcNAc(b1-2)Man(a1-6)]Man(b1-4)GlcNAc(b1-4)GlcNAc
# In short: as §1
# [21] = target: Gal(b1-4)GlcNAc(b1-3)Gal(b1-4)GlcNAc(b1-3)Gal(b1-4)GlcNAc(b1-3)Gal(b1-4)GlcNAc(b1-3)Gal(b1-4)GlcNAc(b1-2)[Gal(b1-4)GlcNAc(b1-3)Gal(b1-4)GlcNAc(b1-3)Gal(b1-4)GlcNAc(b1-3)Gal(b1-4)GlcNAc(b1-3)Gal(b1-4)GlcNAc(b1-6)]Man(a1-6)[Gal(b1-4)GlcNAc(b1-3)Gal(b1-4)GlcNAc(b1-3)Gal(b1-4)GlcNAc(b1-3)Gal(b1-4)GlcNAc(b1-3)Gal(b1-4)GlcNAc(b1-2)Man(a1-3)]Man(b1-4)GlcNAc(b1-4)[Fuc(a1-6)]GlcNAc
# In short: as §1
# Gal3S(b1-4)Glc = target: Gal3S(b1-4)Glc
# In short: as §1
# Gal6S(b1-3)GlcNAc = target: Gal6S(b1-3)GlcNAc
# In short: as §1
# [22] = target: GalNAc(a1-3)GalNAc(b1-3)Gal(a1-4)Gal(b1-4)Glc
# In short: as §1
# GalNAc(b1-3)Gal = target: GalNAc(b1-3)Gal
# In short: as §1
# GalNAc(b1-3)GalNAc = target: GalNAc(b1-3)GalNAc
# In short: as §1
binder,measurement,setting,value
B1,glycan array binding signal (z-score),[1],-0.342
same,glycan array binding signal (z-score),[2],-0.052
same,glycan array binding signal (z-score),[3],0.133
same,glycan array binding signal (z-score),[4],-0.355
same,glycan array binding signal (z-score),Fuc(a1-2)Gal6S(b1-4)Glc,-0.056
same,glycan array binding signal (z-score),[5],-0.256
same,glycan array binding signal (z-score),[6],-0.248
same,glycan array binding signal (z-score),[7],-0.394
same,glycan array binding signal (z-score),[8],0.141
same,glycan array binding signal (z-score),[9],19.2
same,glycan array binding signal (z-score),Fuc(a1-4)GlcNAc,1.73
same,glycan array binding signal (z-score),[10],1.67
same,glycan array binding signal (z-score),Gal(b1-3)GalNAc(b1-3)Gal,-0.089
same,glycan array binding signal (z-score),[11],-0.163
same,glycan array binding signal (z-score),[12],0.621
same,glycan array binding signal (z-score),[13],0.171
same,glycan array binding signal (z-score),[14],-0.264
same,glycan array binding signal (z-score),[15],1.82
same,glycan array binding signal (z-score),[16],0.259
same,glycan array binding signal (z-score),[17],2.73
same,glycan array binding signal (z-score),[18],-0.051
same,glycan array binding signal (z-score),Gal(b1-4)Glc,-0.288
same,glycan array binding signal (z-score),[19],-0.264
same,glycan array binding signal (z-score),[20],0.072
same,glycan array binding signal (z-score),[21],0.919
same,glycan array binding signal (z-score),Gal3S(b1-4)Glc,-0.263
same,glycan array binding signal (z-score),Gal6S(b1-3)GlcNAc,0.772
same,glycan array binding signal (z-score),[22],-0.169
same,glycan array binding signal (z-score),GalNAc(b1-3)Gal,0.008
same,glycan array binding signal (z-score),GalNAc(b1-3)GalNAc,-0.207
